Compounds without any hit were thinned out: in the full panel of roughly 83,000, 20% have a hit.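 Negative percent growth values reflect cell death: -40 means 40% of the cells present at the start died, and -100 means all died.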 Values without a mark were called inactive. The source made the active and inactive calls. The calls were made as follows: active = growth percent below 10; inactive = the rest.
Each molecule was assayed on CCRF-CEM leukemia (assay: NCI-60 one-dose screen, 48 h (100 = growth as untreated, 0 = no growth, -100 = all killed)). Conditions: 10 µM unless noted.

| SMILES | growth |
| --- | --- |
| O=C1Nc2ccc(C(=O)O)cc2/C1=N/c1nnc(Sc2ccccc2)s1 | 99.7% |
| CCN1CCN(C(=O)[C@]23CCC(C)(C)C[C@@H]2C2=CC[C@@H]4[C@@]5(C)CCC(=O)C(C)(C)[C@@H]5CC[C@@]4(C)[C@]2(C)CC3)CC1 | 37.5% |
| Nc1ncnc2c1C(c1ccccc1)c1ccc3ccccc3c1O2 (stereo not drawn) | 91.6% |
| Cn1cc(-c2ccc3nc(-c4ccc(CC(=O)ONc5cc(C(C)(C)C)on5)cc4)cnc3c2)cn1 | 38.8% |
| Cc1ccc2c(c1)=C/C(=C\c1cc(-c3ccccc3)oc1O)C(=O)N=2 | 100% |
| COc1ccc(-c2nc3c(ncc4ccc(=O)[nH]c43)s2)cc1 | 72.6% |
| CC1CN(S(=O)(=O)c2oc(-c3ccc(Cl)cc3)nc2C#N)CC(C)O1 (stereo not drawn) | -2.97% (active) |
| C#CCOC(=O)/C=C/c1cn(-c2ccccc2)nc1-c1ccc(OC)cc1 | 97.5% |
| O=C(Nc1cccc(Cl)c1)Nc1cccc(Cn2c(=O)[nH]c3ccc(Oc4ncccn4)cc3c2=O)c1 | 32.6% |
| COc1ccc(/C=C/C(=O)c2cc3c(N)c(C(=O)Nc4cccc5ccccc45)sc3nc2C)cc1 | 33.6% |
| CCCNc1nc2ccccc2c2c1S(=O)(=O)c1ccc(Cl)cc1C2=O | -5.94% (active) |
| NC(=O)CSc1oc(-c2ccccc2)nc1S(=O)(=O)c1ccc(Br)cc1 | 110% |
| N#CSc1c[nH]c2cccc(/C=C/C(=O)/C=C(/C=C/c3cccc4[nH]cc(SC#N)c34)OB(F)F)c12 | -10.9% (active) |
| C=C1C(=O)O[C@H]2[C@H]1CC/C(COC(=O)NCc1ccc(Cn3c(=O)sn(CCCCC)c3=O)cc1)=C\CC[C@@]1(C)O[C@@H]21 | -22% (active) |
| N#CC(C#N)N=Nc1ccc(Br)cc1 | 9.65% (active) |
| COc1ccc(-c2noc(C(=O)O)c2-c2cc(OC)c(OC)c(OC)c2)cc1 | 7.85% (active) |
| COc1c(B(O)O)cccc1-c1cc(C)c2c(ccc3[nH]ncc32)n1 | 63.3% |
| COc1ccc2cc1Oc1ccc(cc1)C[C@H]1c3c(cc4c(c3Oc3cc5c(cc3OC)CCN(C)[C@@H]5C2)OCO4)CCN1C | 21% |

What follows are molecules tested on MOLT-4 leukemia in the same assay as above. Conditions: 10 µM unless noted.

| SMILES | growth |
| --- | --- |
| NC(=O)C(=O)c1ccccc1NC=O | 108% |
| N#Cc1c(-c2ccccc2)[nH]c2ncc(-c3ccccc3)n2c1=O | 101% |
| O=S(=O)(Nc1cc(Cl)ccc1Cl)c1ccc(-c2cnc(C3CC3)o2)cc1 | 44.1% |
| COc1cc(C2CC(c3ccc(Nc4nc(Nc5ccc(Cl)cc5)nc(Nc5ccc(Cl)cc5)n4)cc3)=NN2C(C)=O)cc(OC)c1OC (stereo not drawn) | 79% |
| N#Cc1c(-c2ccc(Cl)cc2)c(C#N)c2c(C#N)c(N)nn2c1N | 79.4% |
| CC(=O)N1N=C(c2ccc(Nc3nc(Nc4ccccc4)nc(Nc4ccccc4)n3)cc2)CC1c1cccc([N+](=O)[O-])c1 (stereo not drawn) | 84.5% |
| N#CC1=C(c2ccccc2)Nc2c(c(-c3ccc(Cl)cc3)nn2-c2ccccc2)C12C(=O)Nc1ccc(Cl)cc12 (stereo not drawn) | 52.5% |
| O=C(Nc1nc2ccc(C(=O)N3CCN(/C=C/c4ccccc4)CC3)cc2s1)c1ccc(NCCc2ccccc2)c([N+](=O)[O-])c1 | 27.4% |
| Cc1ccc(/C=C2\COc3ccc(O)cc3C2=O)cc1 | 40.6% |
| CCNCCNc1cc(C2CCCCC2)c(C#N)c2nc3ccccc3n12 | -7.01% (active) |
| Nc1c(C(=O)Nc2ccncc2)sc2nc3c(cc12)C(O)CCC3 (stereo not drawn) | 98% |
| C=CCN=c1sc2c(n1NC(=O)c1cc3ccc1CCc1ccc(cc1)CC3)C(=O)c1ccccc1C2=O | -15.5% (active) |
| Cc1nc2sc(C(=O)Nc3cccc(Br)c3)c(N)c2cc1C(O)c1ccccc1 (stereo not drawn) | 17.1% |
| Cc1cc(S(=O)(=O)/N=C(\N)n2nc(C)c(C)c2C)c(SCc2ccccc2)cc1Cl | 46% |
| Oc1ccc(Cl)cc1/C=N\NC(=S)N/N=C/c1cc(Cl)ccc1O | 11.8% |
| O=C(/C=C/c1cccs1)Nc1ncc(Cc2ccccc2F)s1 | 26% |
| COC(=O)CC[C@H](C)[C@H]1CC[C@H]2[C@@H]3CC[C@@H]4CC5(CC[C@]4(C)[C@H]3CC(=O)[C@]12C)Nc1ccccc1NC5=NC(C)(C)C (stereo partly drawn) | 54.6% |
| CC1CCc2c(C(=O)Nc3ncc(Cc4cccc([N+](=O)[O-])c4)s3)csc2C1 (stereo not drawn) | 26% |
| O=C1/C=C/[C@@H](O)[C@@H]2C[C@@H](O)C[C@H]2/C=C/CCC[C@H](CCc2ccccc2)O1 | 9.48% (active) |
| O=C(Nc1ccccc1O)c1ccc(CNC(=O)c2sccc2Nc2ccnc(C(F)(F)F)c2)cc1 | 12.1% |

| SMILES | growth |
| --- | --- |
| COc1ccc(C(=O)/C=C/c2c(C(F)(F)F)nc3ccccn23)cc1OC | 7.14% (active) |
| CCC(=C(c1ccc(OCCN2CCCCC2)cc1)c1ccc(OCCN2CCCCC2)cc1)c1ccc(Cl)cc1 | -68.2% (active) |
| O=C1Nc2ccc(C(=O)O)cc2/C1=N/c1nnc(Sc2ccccc2)s1 | 105% |
| CCN1CCN(C(=O)[C@]23CCC(C)(C)C[C@@H]2C2=CC[C@@H]4[C@@]5(C)CCC(=O)C(C)(C)[C@@H]5CC[C@@]4(C)[C@]2(C)CC3)CC1 | 10.1% |
| Nc1ncnc2c1C(c1ccccc1)c1ccc3ccccc3c1O2 (stereo not drawn) | 68.4% |
| Cn1cc(-c2ccc3nc(-c4ccc(CC(=O)ONc5cc(C(C)(C)C)on5)cc4)cnc3c2)cn1 | 11.6% |
| Cc1ccc2c(c1)=C/C(=C\c1cc(-c3ccccc3)oc1O)C(=O)N=2 | 90.6% |
| COc1ccc(-c2nc3c(ncc4ccc(=O)[nH]c43)s2)cc1 | 31.8% |
| CC1CN(S(=O)(=O)c2oc(-c3ccc(Cl)cc3)nc2C#N)CC(C)O1 (stereo not drawn) | -10.6% (active) |
| C#CCOC(=O)/C=C/c1cn(-c2ccccc2)nc1-c1ccc(OC)cc1 | 75.8% |
| O=C(Nc1cccc(Cl)c1)Nc1cccc(Cn2c(=O)[nH]c3ccc(Oc4ncccn4)cc3c2=O)c1 | 6.46% (active) |
| COc1ccc(/C=C/C(=O)c2cc3c(N)c(C(=O)Nc4cccc5ccccc45)sc3nc2C)cc1 | 100% |
| CCCNc1nc2ccccc2c2c1S(=O)(=O)c1ccc(Cl)cc1C2=O | 4.02% (active) |
| NC(=O)CSc1oc(-c2ccccc2)nc1S(=O)(=O)c1ccc(Br)cc1 | 89.2% |
| N#CSc1c[nH]c2cccc(/C=C/C(=O)/C=C(/C=C/c3cccc4[nH]cc(SC#N)c34)OB(F)F)c12 | -14.4% (active) |
| C=C1C(=O)O[C@H]2[C@H]1CC/C(COC(=O)NCc1ccc(Cn3c(=O)sn(CCCCC)c3=O)cc1)=C\CC[C@@]1(C)O[C@@H]21 | -15% (active) |
| N#CC(C#N)N=Nc1ccc(Br)cc1 | 31.8% |
| COc1ccc(-c2noc(C(=O)O)c2-c2cc(OC)c(OC)c(OC)c2)cc1 | 25.7% |
| COc1c(B(O)O)cccc1-c1cc(C)c2c(ccc3[nH]ncc32)n1 | 64.2% |
| COc1ccc2cc1Oc1ccc(cc1)C[C@H]1c3c(cc4c(c3Oc3cc5c(cc3OC)CCN(C)[C@@H]5C2)OCO4)CCN1C | 31.5% |

From PubChem BioAssay (NCI)
